The values that follow come from PubChem BioAssay (NCI).

This is part of a sample that, as a whole, favours compounds with a hit. Of some 83,000 tested, about 20% had one in any assay.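 Method: cells in 96-well plates; compound added at one concentration; 48 h incubation; percent growth measured; values under 10 scored active.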 Unmarked numbers belong to inactive results. Calls of active or inactive are those of the source.

Holding throughout (test): NCI-60 one-dose screen, 48 h (100 = growth as untreated, 0 = no growth, -100 = all killed)
Assay [1] has as its system NCI-H522 lung. The following applies: 10 µM unless noted.
Assay [2] has as its system COLO 205 colon. The following applies: 10 µM.
Assay [3] relates to HCT-15 colon. The following applies: 10 µM.
For assay [4], the system named is SNB-19 CNS. The following applies: 10 µM unless noted.
The subject of assay [5] is SK-MEL-5 melanoma. The following applies: 10 µM unless noted.
Assay [6] has as its system LOX IMVI melanoma. The following applies: 10 µM unless noted.
The subject of assay [7] is EKVX NSCLC. The following applies: 10 µM unless noted.
Assay [8] relates to SN12C renal. The following applies: 10 µM unless noted.
In assay [9] the test system is TK-10 renal. The following applies: 10 µM unless noted.
Assay [10] concerns CCRF-CEM leukemia. The following applies: 10 µM unless noted.
Assay [11] relates to MOLT-4 leukemia. The following applies: 10 µM.
Assay [12] has as its system RPMI-8226 leukemia. The following applies: 10 µM unless noted.
Assay [13] concerns OVCAR-8 ovarian. The following applies: 10 µM unless noted.
Assay [14] has as its system MDA-MB-435 melanoma. The following applies: 10 µM unless noted.
For assay [15], the system named is HCC-2998 colon. The following applies: 10 µM unless noted.
Assay [16] relates to MALME-3M melanoma. The following applies: 10 µM unless noted.
Assay [17] has as its system IGROV1 ovarian. The following applies: 10 µM.
In assay [18] the test system is SR leukemia. The following applies: 10 µM.

Turning to `CC(C)CCC[C@@H](C)[C@H]1CC[C@H]2[C@@H]3CC=C4C[C@@H](OC(=O)Cc5ccc(N(CCCl)CCCl)cc5)CC[C@]4(C)[C@H]3CC[C@]12C`, the growth is 124% in [1]; 117% in assay [2]; 108% in assay [3]; 107% in [4]; 95.8% in assay [5]; 104% in [6]. The growth in assay [7] was 106%; in assay [8] it was 99.9%; in assay [9], 159%; in assay [10], 120%; in [11], 99.8%; in assay [12], 108%. Besides, the growth is 99.8% in assay [13], 113% in [14] and -5.75% (active) in [15].

Consider `CC(C)(C)NCC(O)c1ccccc1Cl` (configuration not stated), for which the growth is -37.2% (active) in assay [1]; 5.34% (active) in assay [2]; 35.8% in assay [16]; 58.9% in [3]; 35.1% in assay [6]; 53.6% in [7]. Further, the growth was 24.1% in [8]; 17.3% in [9]; 31.6% in assay [11]; 9.87% (active) in [13]; 45.5% in [17]; -52.5% (active) in [14]. Moreover, in [15], the growth is -28.8% (active).

Regarding `CC(C)C1c2ccc(O)cc2Oc2nc(N)c(C#N)c(N)c21` (configuration not stated), the growth in [1] is 86.4%; in assay [2] it was 109%; in assay [4], 101%; in [5] it was 91%; in assay [6], 103%; in [10] it was 94.8%. Moreover, the growth is 98.1% in assay [11]; 97.1% in assay [18]; 89.4% in assay [12]; 96.2% in [13]; 111% in assay [17]; 103% in assay [14].

Take `CC(C)N=C(NC(C)C)N1CC1`: the growth in [1] was 98.2%; in assay [2], 113%; in assay [16], 124%; in assay [5], 113%; in assay [6], 116%; in assay [7] it was 102%. The growth was 111% in [8]; 122% in assay [9]; 116% in [10]; 105% in [11]; 108% in assay [13]; 123% in assay [17]. In [15], the growth was 103%.

As to `CC(N)Cc1ccc(O)cc1` (configuration not stated), the growth in [1] was 105%; in [2], 128%; in assay [16], 98.6%; in assay [3], 113%; in assay [4], 114%; in [5], 103%. The growth in assay [7] is 107%; in assay [8], 105%; in assay [9] it was 98.3%; in assay [10], 93.9%; in [11], 83.4%; in [18] it was 55.4%. Besides, the growth in [12] is 98.3%; in assay [13] it was 101%; in assay [14] it was 106%; in assay [15] it was 111%.

Turning to `CCC1([N+](=O)[O-])COP(=O)(NCc2cccnc2)OC1` (configuration not stated), the growth was 109% in assay [1]; 119% in [2]; 107% in assay [5]; 102% in assay [6]; 106% in assay [7]; 114% in [8]. Also, the growth was 101% in assay [10]; 111% in assay [11]; 105% in assay [18]; 104% in [12]; 108% in [13]; 117% in assay [14].

With `C[C@]12CC[C@H](OC3OC(O)C(O)C(O)C3O)C=C1CCC1C2CC[C@]2(C)[C@@H](c3ccc(=O)oc3)CC[C@]12O` (some centres not stated), the growth in [1] was -61.4% (active); in [2], -85.1% (active); in assay [16] it was -47.6% (active); in assay [3], -81.8% (active); in [4], -98.8% (active); in [6] it was -84.4% (active). Moreover, the growth in assay [7] was -86.6% (active); in assay [9], -80.6% (active); in [10], -33.8% (active); in assay [11] it was -39.3% (active); in [18], -42.7% (active); in [12], -20.5% (active). Besides, the growth in [13] was 110%; in assay [17], -12.1% (active); in [14], -88.2% (active); in assay [15], -90.4% (active).

Regarding `O=C(NCCNC(=O)c1ccc([As](O)O)cc1)c1ccc([As](O)O)cc1`, the growth in assay [1] is 103%; in assay [2], 100%; in assay [16], 108%; in [3], 107%; in assay [4], 106%; in assay [7], 103%. Besides, the growth was 113% in assay [8]; 111% in assay [9]; 105% in assay [10]; 109% in assay [11]; 101% in assay [18]; 103% in assay [13]. Further, the growth in [17] is 110%; in [14] it was 104%.

Take `COc1cc(/C=C\c2cc(OC)c(OC)c(OC)c2)cc(N/C=C\C(=O)c2ccc(OC(F)(F)F)cc2)c1OC`: the growth in assay [1] is -54.8% (active); in assay [2], 3.12% (active); in assay [3], 9.36% (active); in assay [4], 74.6%; in assay [5], 27.6%; in assay [6] it was 33.4%. Further, the growth in [8] was 36.5%; in assay [10], 8.99% (active); in [11], 34.6%; in assay [18], 4.84% (active); in assay [12], 11.8%; in assay [13], 30%. In assay [17], the growth was 48.3%.

With `CNC(=O)Oc1cccc(N(C)C)c1`, the growth in assay [1] was 89.1%; in [2], 108%; in assay [16], 101%; in assay [3], 103%; in assay [5], 99.2%; in assay [6] it was 96.9%. Further, the growth was 108% in assay [9]; 107% in assay [11]; 103% in assay [18]; 101% in assay [12]; 99.5% in [13]; 108% in assay [17]. In addition, the growth in assay [14] is 97.5%.

With `O=S(=O)(c1ccc(Cl)cc1)C(Cl)(Cl)Cl`, the growth was 11% in [1]; 48% in [2]; 9.32% (active) in [16]; 42.5% in [5]; 35.1% in assay [6]; 40.6% in [7]. Further, the growth was 58.3% in assay [8]; 50.6% in [9]; 25.3% in [10]; 16.2% in assay [11]; 15.1% in assay [18]; 18% in [12]. The growth was 58.5% in [13], 33.6% in assay [17] and 18.3% in [15].
